# Rows were chosen to be rich in hits. Some 19% of all compounds tested hit in one or more screens of this group.
# DT40 TDP1 CPT: DT40-hTDP1 cell growth loss with CPT | hit rate 12% among 420,000 | chicken DT40 Tdp1-/-;hTDP1 cells + 20 nM CPT, ATP luminescence, 48 h | Potency, µM (doses to about 46.2 µM), for inactives: at the top dose activity change, negative = growth inhibition, actives largely listed as inhibitors | AID 686979; further: potency means the concentration at half of the fitted maximal effect; nearly all actives have a fitted effect of over 55% in size
#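 Cell growth measured by CellTiter-Glo luminescence after a minimum 48 h, 37 C compound exposure with 20 nM CPT in Tdp1-knockout DT40 cells stably expressing hTDP1, seeded 400/well; qHTS titration format.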
# HT1080NT lethal: kills 2HG-producing HT-1080-NT fibrosarcoma cells. HT-1080-NT fibrosarcoma viability, CellTiter-Glo ATP luminescence, 48 h. Potency, µM (highest dose often 46.1 µM), inactives show at the highest dose activity, negative = less viability, most hits filed as cytotoxic. AID 686970. hit rate 1.6% among 360,000;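 further: NT is the 2HG producing partner of a matched IDH1 knockdown line; potency means the concentration at half of the fitted maximal effect; 0% = DMSO-treated cells and -100% = media-only wells without cells; nearly all actives have a fitted effect of over 55% in size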
#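 A 48-hour cytotoxicity screen used HT-1080-NT cells plated 2 hours before compound delivery. ATP-based CellTiter-Glo luminescence measured viability, normalized to DMSO and no-cell controls.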
# TDP1 cell noCPT: qHTS for Inhibitors of human tyrosyl-DNA phosphodiesterase 1 (TDP1): qHTS in cells in absence of CPT | DT40 Tdp1-/- hTDP1 cells, no CPT, ATP luminescence, 48 h | AID 686978, 2013 | Potency, µM (doses to about 46.2 µM), for the others: at the highest dose activity change, negative = growth inhibition, actives largely listed as inhibitors | hit rate 15% among 420,000; further: potency means the concentration at half of the fitted maximal effect; nearly all actives have a fitted effect of over 55% in size
#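 DT40 Tdp1-/-;hTDP1 cells, no CPT (DMSO vehicle only), 400 cells/well; compounds pin-transferred; ≥48 hr, 37 °C; CellTiter-Glo 30 min RT dark, luminescence read.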
# IL1B secr inh: inflammasome signaling inhibition, IL-1 beta readout | AID 743279 | activity change, % at 57.5 µM | THP-1 LPS/ATP IL-1B secretion, AlphaLISA, 16 h; hits give low values | hit rate 4.7% among 360,000; in the data active means activity change below about -50%; inconclusive means mostly about -30% to -49%
#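 THP-1 cells pretreated 1 hr with compounds (up to 57.5 uM final), then stimulated with LPS (250 ng/mL final) plus ATP (1.25 mM final); secreted IL-1B measured by AlphaLISA after 16 hr, decreased signal indicating inhibition.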
# uPA surface inh: blocks generation of uPA at the cell surface; Potency, µM (doses to about 38.3 µM), for the others: top-dose activity change, negative = inhibition, hits mostly inhibitors; hit rate 0.31% among 330,000; cell surface uPA generation assay, qHTS; AID 540303; active means well fitted inhibition curve with a large enough effect; inconclusive means small, poorly fitted or top-dose-only effect; inactive means no such curve, though single readings can be large or run the other way; tested in mouse RAW 264.7 cells; further: potency means the concentration at half of the fitted maximal effect; nearly all actives have a fitted effect of over 55% in size
# HT1080 IDH1KD tx: toxicity to HT-1080 IDH1 knockdown cells (counter line). HT-1080 IDH1 knockdown viability, ATP luminescence, 48 h. hit rate 2% among 360,000. Potency, µM (titrated, usually from 46.1 µM), for inactives: at the top dose activity, negative = toxicity, usual class: cytotoxic;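 further: potency means the concentration at half of the fitted maximal effect; 0% = DMSO wells and -100% = cell-free medium wells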
#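 Viability of IDH1-knockdown HT-1080 fibrosarcoma cells was assessed by CellTiter-Glo after 48 h at 37 °C with titrated compound; concentration-effect curves were classified by fit quality and response size.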
# Active calls of the source: *; ? = inconclusive; · = not tested or not shown; [ ] = dose if it differs, or a comment. Unless noted, the call rests on the fitted dose curve; in most records, active means well fitted curve in the direction sought with a large enough effect; inconclusive means small, poorly fitted or top-dose-only effect, or another doubt; inactive means no such curve, though single readings can be large; an effect the other way counts as inactive or inconclusive. Unless noted, on the % scale 0 is the no-effect control and ±100 the full control effect.
SMILES,DT40 TDP1 CPT,HT1080NT lethal,TDP1 cell noCPT,IL1B secr inh,uPA surface inh,HT1080 IDH1KD tx
COc1ccc(NC(=O)Nc2cccc(OCc3cc(=O)n4cccc(C)c4n3)c2)c(OC)c1,?,·,13µM*,·,·,·
CC(=O)N(c1ccc2oc(=O)sc2c1)S(=O)(=O)c1ccccc1,?,-24.8%,10.3µM*,-19.1,0.1%,-17.7%
CCn1c(C)c(CS(=O)(=O)c2ccccc2)[nH]c1=O,4.11µM*,?,2.91µM*,-6.0,-14.3%,?
O=S1(=O)N[C@@H](CC2CCCCC2)COc2cc(Br)ccc21,14.6µM*,?,?,7.9,1.58µM*,-28.7%
CN(C)NC(=S)Nc1cccc(C(F)(F)F)c1,16.0%,12.3%,-3.8%,·,-1.3%,3.4%
Cc1ccc(C(=O)c2coc3c2C(=O)C(=O)c2ccccc2-3)cc1,3.26µM*,?,4.61µM*,0.0,-14.3%,?
c1ccc(-c2ccccc2OCCN2CCCC2)cc1,6.6%,-3.1%,-11.5%,?,1.6%,-1.5%
Cc1onc(-c2ccccc2)c1C(=O)Nc1nnc(C(C)C)s1,3.8%,24.5%,12.6%,22.4,4.0%,17.7%
Cc1nnc(N2CCC(C(=O)NC(C)C)CC2)c2nn(-c3ccccc3)c(C)c12,-21.1%,·,-23.1%,·,·,·
COc1ccccc1CNC(=O)C1CCCN(c2nnc(C)c3c(C)n(-c4ccccc4)nc23)C1 (configuration not stated),20.6µM*,·,20.6µM*,·,·,·
COc1ccc(NC(=O)NNS(=O)(=O)c2ccc(OC)c(OC)c2)c(OC)c1,-26.4%,-1.1%,0.0%,3.1,-16.4%,-3.5%
O=C(Nc1cccc(F)c1)[C@H](CSCc1ccccc1)N1Cc2ccccc2C1=O,-8.3%,·,?,·,·,·
Cc1cc(NC(=O)NC2(C(F)(F)F)Oc3ccc(Cl)cc3O2)no1 (configuration not stated),18.4µM*,?,18.4µM*,44.2,·,10µM*
N/C(=N\c1nc2ccccc2o1)NC(=O)c1ccc(F)cc1,13µM*,?,13µM*,-0.9,-1.5%,?
COc1ccc(Nc2nc3cc(C)ccc3cc2C#N)cc1,?,-7.9%,-24.2%,29.3,-2.0%,-13.4%
COc1ccc(C(O)c2ncc(-c3cccc4ccccc34)[nH]2)cc1F (configuration not stated),?,?,?,10.9,·,?
CCOC(=O)/C(=C/c1c(C)n(C)c2ccc([N+](=O)[O-])cc12)C(C)=O,?,16.4µM*,9.2µM*,-104.5*,-5.0%,?
O=C(Nc1ccncc1)c1cccc(S(=O)(=O)N2CCc3ccccc32)c1,5.8µM*,-23.6%,6.51µM*,?,-7.1%,?
COc1ccc(CN(C)CC2CCCN(CCc3ccccc3C)C2)cc1O (configuration not stated),-22.5%,?,?,-52.4*,-6.0%,?
Cc1c(NC(=O)C(=O)/C=C(\O)c2ccc(Br)cc2)c(=O)n(-c2ccccc2)n1C,-1.7%,13.4%,5.4%,-0.1,-2.8%,15.0%
C/C(=N\NC(=O)c1c(Br)c(C)nn1C)c1ccc(NC(=O)C(C)Oc2ccc(Cl)cc2C)cc1 (configuration not stated),?,?,?,-11.1,-12.7%,?
COc1ccc(-c2noc(CSCC(=O)Nc3cc(OC)c(OC)c(OC)c3)n2)cc1OC,-2.0%,·,-8.7%,·,·,·
CCOc1ccc(NC(=O)CSc2cn(CC(=O)N3CCCCCC3)c3ccccc23)cc1,23.1µM*,·,?,·,·,·
COc1ccc(/C=C/C(=O)NC(CCSC)C(=O)O)cc1 (configuration not stated),24.7%,8.5%,1.1%,4.3,2.9%,7.3%
CN(CCC#N)C(=O)COC(=O)c1ccc(Cl)c(S(N)(=O)=O)c1,8.0%,17.1%,8.1%,-6.3,·,15.2%
SMILES,DT40 TDP1 CPT,HT1080NT lethal,TDP1 cell noCPT,IL1B secr inh,uPA surface inh,HT1080 IDH1KD tx
Nc1nonc1C(=O)NCCNCc1cc(Br)ccc1OCc1ccccc1F,20.6µM*,-11.2%,20.6µM*,-56.1*,-6.9%,-14.0%
C=C(C)C(COc1c2occc2cc2ccc(=O)oc12)OC(C)(C)C(O)COc1c2occc2cc2ccc(=O)oc12 (configuration not stated),13µM*,4.6%,14.6µM*,-4.4,-0.8%,2.9%
Cc1ccc(N)c2c1OCCC2=O,-5.4%,-3.9%,-21.8%,66.5,0.2%,-4.9%
Cc1ccc(NC(=O)CSCC(=O)N2CCN(Cc3ccc4c(c3)OCO4)CC2)cc1,-12.9%,1.1%,-1.0%,-11.7,-2.6%,-1.3%
CCc1cc2c(CN(C)Cc3ccccc3F)cc(=O)oc2cc1O,?,?,14.6µM*,12.9,0.3%,?
COc1ccc2c(c1)[nH]c1c(N3CCSCC3)ncnc12,7.31µM*,?,8.2µM*,·,-9.2%,14.6µM*
COc1cccc(-c2nc(NCc3ccccc3)c3ccccc3n2)c1O,?,?,?,9.9,0.3%,?
O=[N+]([O-])c1cccnc1N1CCC(c2cc(-c3ccc(Cl)cc3)n[nH]2)CC1,20.6µM*,-0.6%,20.6µM*,-84.7*,0.5%,-18.0%
CN(C)c1ccc(C(=O)C(O)c2ccccc2Cl)cc1 (configuration not stated),4.8%,-8.0%,-29.2%,?,3.4%,-12.7%
Nc1n[nH]c(N)c1N=Nc1ccc(Cl)cc1Cl,1.2%,-16.7%,13.5%,-57.2*,?,?
CC(C)COc1ccccc1C1CC(=O)Nc2cc3c(cc21)OCO3 (configuration not stated),2.59µM*,·,4.11µM*,·,·,·
Cc1ccc(CNCCC2=CCCCC2)cc1,?,-2.5%[9.24 µM],23.1µM*,-69.5*,·,?
CN1CCN(CCNC(=O)c2ccc(CS(=O)c3ccc(Br)cc3)o2)CC1 (configuration not stated),-1.2%,6.9%,2.5%,17.4,·,-4.3%
COc1ccc(CCNC(=O)Nc2nc(CN)cs2)cc1OC,?,-0.3%,-21.8%,1.3,·,2.7%
Cc1ccc(Cl)cc1N1CCN(C(=O)CSc2nnc3n2C(C)(C)Cc2ccccc2-3)CC1,9.2µM*,-15.7%,7.31µM*,?,-10.2%,-25.9%
COc1ccc(Nc2nc(NC(C)(C)C)nc(N3CCCC3)n2)c(OC)c1,23.1µM*,?,16.4µM*,-24.1,·,?
Cc1cc(=O)n(CC(=O)N2CCCc3ccccc32)c2c1c(C)nn2-c1cccc(F)c1,16.4µM*,·,?,·,·,·
